Bioassay records (PubChem)
POLK inh = DNA polymerase kappa (human) inhibition; Potency, µM (doses to about 107 µM), most hits filed as inhibitors; 400,000 compounds, 0.53% hits; purified Pol kappa, fluorescent DNA synthesis assay, 10 min; AID 588579
Target sequence (Q9UBT6 whole entry, looked up): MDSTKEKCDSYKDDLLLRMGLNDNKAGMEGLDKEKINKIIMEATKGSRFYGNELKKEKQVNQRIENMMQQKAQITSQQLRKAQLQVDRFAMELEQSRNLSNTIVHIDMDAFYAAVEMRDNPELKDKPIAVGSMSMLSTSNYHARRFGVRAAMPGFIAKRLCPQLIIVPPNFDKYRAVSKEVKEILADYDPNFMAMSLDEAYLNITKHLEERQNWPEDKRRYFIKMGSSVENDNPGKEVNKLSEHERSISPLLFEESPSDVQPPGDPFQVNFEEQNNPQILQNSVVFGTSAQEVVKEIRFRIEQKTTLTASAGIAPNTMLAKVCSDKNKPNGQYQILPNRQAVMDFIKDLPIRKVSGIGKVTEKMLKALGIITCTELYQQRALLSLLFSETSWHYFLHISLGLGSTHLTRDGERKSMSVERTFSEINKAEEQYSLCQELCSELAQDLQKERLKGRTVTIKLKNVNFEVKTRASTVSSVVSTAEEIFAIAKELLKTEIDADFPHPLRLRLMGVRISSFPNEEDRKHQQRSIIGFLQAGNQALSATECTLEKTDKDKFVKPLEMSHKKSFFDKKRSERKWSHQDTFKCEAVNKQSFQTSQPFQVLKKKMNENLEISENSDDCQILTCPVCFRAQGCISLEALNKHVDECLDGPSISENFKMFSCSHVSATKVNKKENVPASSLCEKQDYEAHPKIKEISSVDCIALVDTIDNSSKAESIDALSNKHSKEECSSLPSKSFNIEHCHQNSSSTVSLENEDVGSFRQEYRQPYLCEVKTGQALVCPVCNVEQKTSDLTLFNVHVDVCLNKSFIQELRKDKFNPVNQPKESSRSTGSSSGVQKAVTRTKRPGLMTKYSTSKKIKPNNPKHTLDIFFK
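10 nM Pol kappa preincubated 15 min at room temperature with compounds, then reaction started with substrate at 50 nM final. Fluorescence read kinetically at 0 and 10 min; buffer-only wells served as negative control.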
POLB inh = blocks human DNA polymerase beta activity. 340,000 compounds, 1.3% hits. P06746. Pol beta primer extension/strand displacement, fluorescence kinetic. Potency, µM (top dose mostly 114 µM), actives largely listed as inhibitors
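Enzyme-only controls used 10 nM Pol beta; buffer lacking enzyme served as negative control. Compound preincubated 15 min, then 50 nM substrate added; 0 and 10 min reads at room temperature.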
WRN inhibitor = inhibitors of human WRN helicase | 360,000 compounds, 0.46% hits | AID 651768 | WRN helicase unwinding, fluorescent forked duplex, kinetic | Q14191 | Potency, µM (top dose mostly 114 µM), most hits filed as inhibitors; note: nearly all actives have a fitted effect of over 55% in size
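Kinetic red-fluorescence monitoring (525/598 nm) tracks WRN helicase activity after 100 nM fluorophore-quencher forked duplex and 2 mM ATP are added to 20 nM enzyme pretreated 15 min at room temperature with compound.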
FEN1 inh = blocks human flap endonuclease 1 | 390,000 compounds, 0.35% hits | AID 588795 | Recombinant FEN1 flap cleavage, fluorescence, 15 min | Potency, µM (titrated, usually from 114 µM), hits mostly inhibitors; note: nearly all actives have a fitted effect of over 65% in size
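Recombinant FEN1 (10 nM) was preincubated with pin-transferred compounds for 15 min at room temperature, then flap DNA substrate (50 nM final) was added. Plates were read at 0 and 15 min, and normalized concentration–response data were fitted to a four-parameter Hill equation.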
Pol iota inh = blocks human DNA polymerase iota activity; Q9UNA4; Pol iota fluorescent replication assay, 10 min; Potency, µM (series often up to 115 µM), actives largely listed as inhibitors; 390,000 compounds, 1% hits; AID 588590
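Pol iota at 10 nM preincubated 15 min with compounds at room temperature; reaction started with fluorescent substrate, 50 nM final. Fluorescence read kinetically at 0 and 10 min; buffer-only wells as negative control.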
POLH inh = inhibitors of human DNA polymerase eta. 390,000 compounds, 1.2% hits. Q9Y253. Potency, µM (highest dose often 114 µM), actives largely listed as inhibitors. AID 588591. recombinant Pol eta, fluorescent DNA replication assay
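Fluorescent replication assay: 50 nM final substrate added after a 15 min room-temperature compound preincubation with 10 nM enzyme. Signal taken at 0 min and again at 10 min.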
A number is an active result; n = inactive; u = inconclusive; x = no result shown; [ ] = dose if it differs, or a comment. Sampled rows, rich in hits. Any-hit rate of the full collection: about 2.4%. Calls come from the whole dose curve; as a rule, active = well fitted curve in the direction sought with a large enough effect; inconclusive = small, poorly fitted or top-dose-only effect, or another doubt; inactive = no such curve, though single readings can be large; an effect the other way counts as inactive or inconclusive.

SMILES	POLK inh	POLB inh	WRN inhibitor	FEN1 inh	Pol iota inh	POLH inh
c1ccc(-c2nn3c(Cn4nnc5ccccc54)nnc3s2)nc1	u	18µM	n	n	u	79µM
Clc1nc(NCC2CCCO2)c2[nH]cnc2n1 (configuration not stated)	n	x	x	n	n	x
Nc1nc(SCC(=O)Nc2ccc(OC(F)(F)F)cc2)[nH]c(=O)c1NC(=O)c1ccc(Br)o1	n	40µM	n	n	n	u
CCOC(=O)Cc1nnc(NC(=O)c2ncn[nH]2)s1	n	n	n	n	7.08µM	n
Cc1ccc2c(c1)cc(C(=O)NCc1ccc(F)cc1)n2C	n	u	x	n	n	n
O=C(Nc1c(Cl)cc([N+](=O)[O-])cc1Cl)c1cc(Cl)ccc1O	n	x	x	n	n	x
CCCOc1ccc(C(C)=O)cc1CSc1nc(O)cc(=O)[nH]1	u	u	n[11.6 µM]	n	35µM	n
Cc1ccc(NC(=O)c2oc3ccccc3c2NC(=O)C2CCCCC2)cc1	n	n	x	n	n	n
C=C(C)C(=O)Nc1cccc(C2=NOC3(C2)C[C@@H](C(N)=O)N(C(=O)c2ccc(Cl)cc2)C3)c1 (some centres not stated)	35.5µM	8.91µM	44.7µM	u	35.5µM	4.47µM
Cc1cc(C)cc(NC(=O)C(=O)NCC(c2ccc3c(c2)OCO3)N2CCN(C)CC2)c1 (configuration not stated)	n	n	x	n	n	n
O=C1N/C(=N/O)S/C1=C/c1cccc([N+](=O)[O-])c1	n	n	n	n	n	n
COc1ccccc1-c1cc(C(=O)Nc2sc3c(c2C#N)CCC(C)C3)c2ccccc2n1 (configuration not stated)	n	n	n	n	n	n
COc1ccc(C(=O)COC(=O)c2cc([N+](=O)[O-])ccc2N2CCOCC2)c(OC)c1	n	x	n[11.6 µM]	n	79µM	u
CC1(C)C(=O)Nc2ccccc2N1C(=O)COC(=O)c1cc(Cl)cc(Cl)c1	n	x	n	n	u	n
O=C1c2ccccc2NC(c2cc(Br)c3c(c2)OCO3)N1Cc1ccco1 (configuration not stated)	n	x	x	n	n	x
Cn1c(=O)n(-c2ccc3c(c2)OCO3)c2nc(-c3ccccc3)nc(C(N)=O)c21	n	6.31µM	x	n	n	u
Cc1cccc(C2=N[C@@H](Cc3ccccc3)CO2)c1	n	x	x	x	x	x
O=C(CSc1c2c(nc3ccc(Cl)cc13)CCCC2)N1CCN(C(=O)c2ccco2)CC1	u	x	n	n	20µM	n
COc1ccccc1NC(=O)CCNS(=O)(=O)c1ccc2[nH]c(=O)oc2c1	u	n	n	n	u	25.1µM
Cc1cc(/C=C2\C=Cc3ccccc32)cc(C)c1N	n	x	x	n	n	x
CN(C)S(=O)(=O)c1ccc(NC(=O)Cc2ccc(S(=O)(=O)N3CCOCC3)s2)cc1	u	u	n[11.6 µM]	n	u	56.2µM
CCn1c(C)cc(/C=C2\NC(=O)N(Cc3ccc(Cl)cc3)C2=O)c1C	n	n	n	n	n	n
c1ccc(CC[n+]2ccncc2)cc1	n	x	x	n	n	x
O=C(CCN1C(=O)/C(=C/c2ccc(F)cc2)SC1=S)Nc1cc([N+](=O)[O-])ccc1O	n	45µM	n	n	u	n
Nc1ncc(Br)cc1N=Cc1ccccc1	n	40µM	u	n	10µM	n
SMILES	POLK inh	POLB inh	WRN inhibitor	FEN1 inh	Pol iota inh	POLH inh
Cc1ccc(C)c(N2N=C(C(=O)NCCN3C(=O)S/C(=C\c4cccnc4)C3=O)CCC2=O)c1	n	x	n[11.6 µM]	n	50µM	u
CC(C)CC(NC(=O)OC(C)(C)C)c1cn([C@@H](Cc2ccc(O)cc2)C(=O)N2CCN(C(=O)OC(C)(C)C)CC2)nn1 (some centres not stated)	n	35.5µM	n	n	n	n
CCn1c(CSc2ncn[nH]2)nc2cc(C(=O)O)ccc21	n	n	n	n	n	n
COc1ccccc1N(C)C	n	x	x	n	n	x
O=C(O)CSc1cc(C(=O)c2cc(F)ccc2O)cn2c(=O)c3c(-c4ccccc4)csc3nc12	u	u	n	u	u	22µM
CCC1=NN2C(=N)/C(=C\c3cccn3-c3ccc(C)cc3C)C(=O)N=C2S1	n	39.8µM	n	u	u	50.1µM
CN(CCO)c1ccc(C=NNc2ccc([N+](=O)[O-])cc2S(=O)(=O)Nc2ccccc2C(=O)O)cc1	n	x	44.7µM	79.4µM	u	u
